ClpP mod = qHTS Assay for Activators of ClpP. ATP-dependent Clp protease proteolytic subunit (Bacillus subtilis (strain 168)), P80244. purified B. subtilis ClpP, FRET peptide cleavage, 20 min. Potency, µM (titrated, usually from 57.5 µM), inactives show at the highest dose activity change, negative = active. hit rate 1.9% among 340,000; active means well fitted falling curve with a large enough effect; inconclusive means small, poorly fitted or top-dose-only effect; inactive means no such curve, though single readings can be large or run the other way; further: potency means the concentration at half of the fitted maximal effect; the source files actives as falling curves though it sought activators and does not explain the sign; nearly all actives have a fitted effect of over 65% in size
Target sequence (P80244 whole entry, looked up): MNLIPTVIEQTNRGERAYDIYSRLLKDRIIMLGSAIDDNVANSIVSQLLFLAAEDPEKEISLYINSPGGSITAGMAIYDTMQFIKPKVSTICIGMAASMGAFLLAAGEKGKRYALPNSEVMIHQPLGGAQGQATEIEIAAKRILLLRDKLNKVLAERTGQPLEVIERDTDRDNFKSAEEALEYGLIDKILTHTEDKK
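Buffer: 100 mM Tris/HCl pH8, 100 mM KCl, 0.05% low protease BSA, 2.5% glycerol, 0.01% Tween-20. ClpP 10 microg/mL final; 20 min RT; delta FRET normalized to ADEP and DMSO controls.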
TDP1 cell CPT = DT40-hTDP1 cell growth loss with CPT | chicken DT40 Tdp1-/-;hTDP1 cells + 20 nM CPT, ATP luminescence, 48 h | Potency, µM (series often up to 46.2 µM), for inactives: top-dose activity change, negative = growth inhibition, most hits filed as inhibitors | hit rate 12% among 420,000 | AID 686979; further: potency means the concentration at half of the fitted maximal effect; on the % scale 0 is the no-effect control and ±100 the full control effect; nearly all actives have a fitted effect of over 55% in size
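Chicken DT40 Tdp1-/- cells complemented with human TDP1, 400 cells/well, exposed to compounds plus 20 nM camptothecin for at least 48 h at 37 C; viability read as ATP content by CellTiter-Glo luminescence.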
TDP1 cell noCPT = qHTS for Inhibitors of human tyrosyl-DNA phosphodiesterase 1 (TDP1): qHTS in cells in absence of CPT. DT40 Tdp1-/- hTDP1 cells, no CPT, ATP luminescence, 48 h. Potency, µM (titrated, usually from 46.2 µM), inactives show at the top dose activity change, negative = growth inhibition, hits mostly inhibitors. hit rate 15% among 420,000; further: potency means the concentration at half of the fitted maximal effect; on the % scale 0 is the no-effect control and ±100 the full control effect; nearly all actives have a fitted effect of over 55% in size
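Luminescent ATP content (CellTiter-Glo) served as the growth readout. Knockout chicken DT40 cells expressing human TDP1 were exposed to compounds without camptothecin for a minimum 48 hr at 37 °C.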
D3 antag = blocks the human D3 dopamine receptor. max response, negative = inhibition, %. hit rate 2.5% among 360,000. P35462. AID 652054. D3R cells, DiscoveRx beta-arrestin luminescence, antagonist mode; active compounds read low; in the data active means max response below about -50%; inconclusive means no clear call, values can overlap the other calls; further: on the % scale 0 is the no-effect control and ±100 the full control effect
Target sequence (P35462 whole entry, looked up): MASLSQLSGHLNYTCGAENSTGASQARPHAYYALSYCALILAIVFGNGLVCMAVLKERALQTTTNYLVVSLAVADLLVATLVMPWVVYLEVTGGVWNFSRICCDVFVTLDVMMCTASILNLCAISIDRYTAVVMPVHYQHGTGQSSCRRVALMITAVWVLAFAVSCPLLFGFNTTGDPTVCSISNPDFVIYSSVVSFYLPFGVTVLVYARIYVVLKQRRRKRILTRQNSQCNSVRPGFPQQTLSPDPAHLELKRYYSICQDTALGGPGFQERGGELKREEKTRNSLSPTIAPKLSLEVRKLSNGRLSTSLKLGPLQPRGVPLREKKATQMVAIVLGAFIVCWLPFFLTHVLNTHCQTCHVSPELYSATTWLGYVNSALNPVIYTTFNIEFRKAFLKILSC
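Cells plated overnight at 1500 cells/well, then exposed to library compounds with dopamine controls for 90 minutes at 37 degrees C. DiscoveRx reagent added for 30–60 minutes at room temperature; luminescence read, quantitative HTS format.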
IL1B secr inh = inflammasome signaling inhibition, IL-1 beta readout | activity change, % at 57.5 µM | THP-1 LPS/ATP IL-1B secretion, AlphaLISA, 16 h; active compounds read low | AID 743279 | hit rate 4.7% among 360,000; in the data active means activity change below about -50%; inconclusive means mostly about -30% to -49%; further: on the % scale 0 is the no-effect control and ±100 the full control effect
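Secreted IL-1B measured by AlphaLISA bead assay after 16 h compound exposure of THP-1 cells; compounds (final up to 57.5 uM) added 1 h before LPS (250 ng/mL) and ATP (1.25 mM) stimulation; lower signal means less secretion.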
D3 ag = activates the human D3 dopamine receptor; D3R DiscoveRx beta-arrestin cells, luminescence, 90 min; max activation, %; hit rate 0.58% among 410,000; AID 652048; in the data active means max activation above about 30%; further: 0% is about no effect
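Cells at 1500/well, incubated overnight, then treated with pinned compounds (dopamine as control) for 90 min at 37 degrees C. DiscoveRx reagent added for 30 - 60 minutes at room temperature; luminescence read.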
An asterisk follows results filed as active; ? = inconclusive; · = not tested or not shown; ! = not confirmed by another sample. The list is not random: actives were taken first. Their share in the collection is about 21%. Unless noted, the call rests on the fitted dose curve; in most records, active means well fitted inhibition curve with a large enough effect; inconclusive means small, poorly fitted or top-dose-only effect; inactive means flat fitted curve, though single readings scatter.

SMILES	ClpP mod	TDP1 cell CPT	TDP1 cell noCPT	D3 antag	IL1B secr inh	D3 ag
Cc1ccc(C(C)C)c(OCCCn2c(=O)oc3ccccc32)c1	-1%	?	?	·	·	4
Cc1ccc(-n2cc(-c3ccccc3)c3c(N4CCCCC4)ncnc32)cc1	?	21µM*	23µM*	·	·	5
O=C(OCC#CCSc1nnc(-c2cccc3ccccc23)o1)c1cccs1	28µM*!	-1%	?	25	-11	6
CCOC(=O)[C@]12CCC=C1N(Cc1ccc(Cl)cc1Cl)C(=O)[C@H](CC(=O)NCC13CC4CC(CC(C4)C1)C3)C2	0%	?	21µM*	-18	-10	1
COc1ccc(-c2nc3ccccc3n2OC(C)C(=O)O)cc1 (configuration not stated)	·	-6%	-19%	-14	5	0
CCOc1ccc(CCNC(=O)c2cccs2)cc1OCC	·	-5%	?	-13	0	0
COc1ccc(CCNC(=O)CSc2nnc(CNc3ccc(Cl)cc3)o2)cc1OC	0%	?	?	26	18	-3
COc1ccc(-c2nnc(Nc3nc4c(OC)cccc4s3)o2)c(OC)c1	16µM*	4.6µM*	4.1µM*	-68*	-3	-4
Cc1cccc(Cn2cc3c(=O)n(CC(=O)Nc4c(C)cccc4C)nc-3c3cc(F)ccc32)c1	0%	-1%	-8%	·	·	4
CCOc1ccc(/C(C)=N\NC(=O)Cc2ccccc2)cc1	0%	1%	0%	7	-9	3
Cc1c(=O)n(OCc2ccc(Cl)cc2)c2ccccc2[n+]1[O-]	·	-10%	6.5µM*	14	16	2
C[C@H](CO)N1C[C@H](C)[C@@H](CN(C)Cc2ccncc2)Oc2c(NS(=O)(=O)c3ccccc3)cccc2C1=O	1%	-1%	-24%	10	-3	0
C=C(C)CCOC(=O)C(CC(=O)O)NCc1ccco1 (configuration not stated)	1%	-1%	4%	-10	0	-3
CC(OC(=O)c1ccncc1)C(=O)Nc1ccc([N+](=O)[O-])cc1Cl (configuration not stated)	-1%	-2%	3%	20	-12	2
OCC1CCCN(Cc2cn(Cc3ccccc3)nc2-c2cc3ccccc3o2)C1 (configuration not stated)	·	-27%	?	14	-62*	-12
COc1ccc(C(C(=O)Nc2ccc(F)cc2)N(C(=O)Cn2nnc3ccccc32)C2CC2)cc1 (configuration not stated)	-1%	-25%	?	-7	-72*	-3
COc1ccc(-c2nc3cnc(Oc4ccccc4)nc3n(C3CC3)c2=O)cc1	·	0%	-4%	·	·	·
CCc1ccccc1N(CC)C(=O)c1cn(C)c(=O)c2cc(OC)c(OC)cc12	-9%	-12%	?	26	0	1
Cc1ccc(NC(=O)Cn2c(O)c(N=NC(N)=S)c3ccccc32)cc1	·	?	?	-28	6	4
CC(C)(CN1CCN(Cc2ccccc2)CC1)NS(=O)(=O)c1ccc(Cl)cc1	1%	16µM*	18µM*	-61*	-25	-18
CCCCOc1ncnc2c1[nH]c1ccc(OCC)cc12	-29%	-18%	-18%	15	23	4
N#Cc1ccccc1NC(=O)C1SC(=Nc2ccccc2)C(C(=O)Nc2ccc(Cl)cc2)=C1N (configuration not stated)	0%	16µM*	21µM*	?	-84*	-18
CCC1CCCCN1C(=O)Cn1c(=O)n(CCCCCC(=O)NCc2ccccc2Cl)c(=O)c2sccc21 (configuration not stated)	-1%	?	18µM*	·	·	-6
CC1CCn2c(nc3cc(C(=O)NCc4ccc(OC(C)C)cc4)ccc32)C1 (configuration not stated)	1%	?	23µM*	·	·	-4
CCCCCn1c(=O)[nH]c2cc(C(=O)N3CCN(c4ccc(F)cc4)CC3)ccc2c1=O	·	?	8.2µM*	13	7	16
SMILES	ClpP mod	TDP1 cell CPT	TDP1 cell noCPT	D3 antag	IL1B secr inh	D3 ag
CCOc1ccc(NC(=O)CN(C)C(=O)c2ccc3c(c2)C(=O)N(CCC(C)C)C3=O)cc1OCC	1%	-7%	-20%	4	0	-16
Cc1c(C(=O)OC/C(O)=C(\C#N)c2nc3ccccc3[nH]2)oc2ccc(Br)cc12	·	-26%	?	?	34	-6
CCc1ccc(OCCNC(=O)c2ccccc2SCc2ccc(F)cc2)cc1	1%	?	26µM*	16	13	5
CNC(=S)N=Nc1c(O)[nH]c2ccccc12	-6%	-7%	-6%	?	10	-16
Cc1cccc(-n2ccnc2SCC(=O)Nc2nc3ccccc3s2)c1	3%	?	23µM*	·	·	-1
O=C(CSc1nnc2scc(-c3ccccc3)n12)Nc1nsc(-c2ccc(Cl)cc2)n1	-13%	16µM*	21µM*	22	33	1
O=S(=O)(Nc1ccc(-c2ccccc2)cc1)c1ccccc1	-1%	?	?	?	?	-9
Cc1cccc(NCc2nc3ccccc3n2Cc2ccccc2)c1	-1%	15µM*	?	-19	-26	-7
CC1(C)Cc2nc3sc4c(N(CCO)CCO)nnnc4c3cc2CO1	4%	-27%	-22%	2	2	10
CN1CCN(C(=O)CCN2C(=O)/C(=C/c3cccc(Br)c3)SC2=S)CC1	·	?	12µM*	?	-76*	-16
CCOc1ccc(N=C2SC(C(=O)Nc3ccccc3C#N)C(N)=C2C(=O)Nc2ccc(Cl)cc2)cc1 (configuration not stated)	-3%	2%	4%	0	0	-23
COc1ccc(-c2noc(CCC(=O)N(C)c3cc(Cl)ccc3OC)n2)cc1	0%	?	-29%	·	·	2
Cc1c(/C=N/NC(N)=O)c2ccccn2c1C(=O)c1ccc(F)cc1	-3%	?	9.2µM*	-5	-70*	-4

Screening results (PubChem BioAssay)
